Hits are enriched below; roughly 4.6% of the tested compounds scored in any of these assays.
CF NFkB inh: inhibitors of cystic fibrosis induced NF-kB; hit rate 0.86% among 360,000; inhibition, % at 5 µM; KKLEB NF-kB-GFP reporter, PAF-induced, GFP fluorescence overnight;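 active = at least 50% inhibition at 5 µM, scaled per plate between neutral and stimulator controls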;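 also: PAF is a Pseudomonas aeruginosa culture filtrate used as stimulus; plate controls were PAF-stimulated DMSO wells for no effect and unstimulated DMSO wells for full effect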
Mdm2-MdmX inh: disrupts the human Mdm2-MdmX interaction. O15151+Q00987. SaOS-2 split-luciferase Mdm2/MdmX complementation, luminescence. inhibition, % at 8 µM. AID 485346. hit rate 3% among 330,000;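 active = inhibition of at least 50% at 8 µM in the primary screen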
Target sequence (O15151 whole entry, looked up): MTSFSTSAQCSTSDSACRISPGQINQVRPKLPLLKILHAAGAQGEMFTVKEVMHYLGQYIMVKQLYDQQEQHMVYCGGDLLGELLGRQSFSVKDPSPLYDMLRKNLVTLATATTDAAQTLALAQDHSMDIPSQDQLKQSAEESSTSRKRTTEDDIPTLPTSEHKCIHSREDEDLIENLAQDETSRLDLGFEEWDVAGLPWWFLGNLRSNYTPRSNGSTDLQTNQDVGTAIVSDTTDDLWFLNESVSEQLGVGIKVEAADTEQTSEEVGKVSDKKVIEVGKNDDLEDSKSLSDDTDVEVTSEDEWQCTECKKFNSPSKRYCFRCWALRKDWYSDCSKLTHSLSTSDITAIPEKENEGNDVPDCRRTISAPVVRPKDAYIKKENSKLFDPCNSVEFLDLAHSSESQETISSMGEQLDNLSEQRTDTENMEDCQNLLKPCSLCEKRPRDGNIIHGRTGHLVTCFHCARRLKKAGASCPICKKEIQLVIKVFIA
Target sequence (Q00987 whole entry, looked up): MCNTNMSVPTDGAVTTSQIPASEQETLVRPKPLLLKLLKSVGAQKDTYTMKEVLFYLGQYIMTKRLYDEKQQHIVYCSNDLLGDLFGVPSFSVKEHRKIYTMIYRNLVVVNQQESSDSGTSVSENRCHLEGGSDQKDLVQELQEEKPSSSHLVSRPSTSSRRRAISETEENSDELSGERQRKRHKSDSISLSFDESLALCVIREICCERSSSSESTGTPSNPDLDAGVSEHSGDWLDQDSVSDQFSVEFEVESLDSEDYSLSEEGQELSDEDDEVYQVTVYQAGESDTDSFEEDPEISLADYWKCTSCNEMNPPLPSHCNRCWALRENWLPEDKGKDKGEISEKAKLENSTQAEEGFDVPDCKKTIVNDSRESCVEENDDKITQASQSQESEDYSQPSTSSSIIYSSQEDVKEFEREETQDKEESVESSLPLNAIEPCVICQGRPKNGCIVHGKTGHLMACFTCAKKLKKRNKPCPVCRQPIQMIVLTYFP
HIF-2a block: HIF-2a inhibition | hit rate 0.72% among 360,000 | 786-0 RCC cells HIF-2a reporter, luciferase luminescence, overnight | inhibition, % at 18.8 µM | AID 624352;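 active = inhibition of the luminescence signal of 40% or more relative to plate controls, in a single-dose primary screen at 18.75 µM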
ABHD5 PLIN5 PPI: blocks binding of human ABHD5 to perilipin-5 | Q00G26+Q8WTS1 | inhibition, % at 4 µM | hit rate 0.78% among 360,000 | Split G. princeps luciferase complementation, luminescence, 4 h;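 active = inhibition above the mean inhibition across every tested compound plus 3 SD, cut at about 22% in these data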;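 also: 0% = DMSO only wells and the 100% control is not disclosed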
Peg3 prom inh: reduces Peg3 promoter-driven luciferase expression in HeLa; HeLa PEG-Prom luciferase reporter, luminescence, overnight; inhibition, % at 20 µM; hit rate 1.7% among 360,000; AID 588405;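 active = inhibition of at least 50% at 20 µM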
KKLEB tox: reduces viability of KKLEB cystic fibrosis airway cells | hit rate 0.36% among 360,000 | KKLEB CF airway cells viability, ATPlite luminescence, overnight; hits give low values; cells stimulated with P. aeruginosa culture filtrate | activity change (cytotoxicity), % at 5 µM;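 active = corrected activity change at or below -50% at 5 µM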
Mdm2-MdmX conf: confirmation of human Mdm2/MdmX interaction inhibitors | AID 489028 | shares compounds with Mdm2-MdmX inh | Mdm2-MdmX binding, luminescent assay | inhibition, % at 8 µM | hit rate 55% among 10,000; in the data active = inhibition above about 40%
Full FLuc ctr: inhibits full-length luciferase, flagging false Mdm2/MdmX hits; inhibition, % at 8 µM; hit rate 77% among 6,200; AID 504607; shares compounds with Mdm2-MdmX inh; SaOS-2 full-length luciferase counterscreen, luminescence;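 active = mean inhibition at 8 µM reaching about 37%, which flags the compound as non-specific, limit read from the data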;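 also: p53-null SaOS-2 cells with luciferase driven by a doxycycline-inducible promoter; compound on cells about two nights before reading with doxycycline added after day one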
Active calls of the source: *.

For Cc1c(Cl)cccc1NC(CC(=O)c1ccccc1)C(=O)OCC(=O)c1cccs1 (configuration not stated) the results were CF NFkB inh 7.8, Mdm2-MdmX inh -25.1, HIF-2a block -41.6, ABHD5 PLIN5 PPI 13.5, Peg3 prom inh -4.3 and KKLEB tox -12.8.
Cc1ccc(O)c(C(=O)c2cnc3c(c2)CN(CCC(C)C)C(=O)N3)c1 was read as CF NFkB inh 0.3, Mdm2-MdmX inh 54.5*, HIF-2a block 7.0, ABHD5 PLIN5 PPI -1.3, Peg3 prom inh 16.2, KKLEB tox -10.7 and Mdm2-MdmX conf 23.4.
O=C(O)CC1(CC(=O)Nc2nccs2)CCCCC1 was read as CF NFkB inh -16.0, HIF-2a block 4.5, ABHD5 PLIN5 PPI 1.8, Peg3 prom inh -7.2 and KKLEB tox 8.9.
Screening C=CC[C@@H](CC(=O)N(CCO)Cc1ccccc1)C(=O)NC[C@@H](OC(=O)[C@@H](CC=C)Cc1ccc(F)cc1)c1ccccc1 returned CF NFkB inh -18.0, Mdm2-MdmX inh 54.7*, HIF-2a block 10.9, ABHD5 PLIN5 PPI 3.0, Peg3 prom inh 28.8, KKLEB tox -5.8 and Mdm2-MdmX conf 18.4.
O=C(NC1CCCCC1)c1ccc(S(=O)(=O)c2ccccc2Cl)c([N+](=O)[O-])c1 was read as Mdm2-MdmX inh 77.0*, Mdm2-MdmX conf 65.8* and Full FLuc ctr 17.2.
Screening CCC(C)Sc1nc2c(cnn2-c2ccc(C)c(C)c2)c(=O)[nH]1 (configuration not stated) returned CF NFkB inh 29.7, Mdm2-MdmX inh 10.7, HIF-2a block 5.8, ABHD5 PLIN5 PPI 4.8, Peg3 prom inh 9.7 and KKLEB tox -12.2.
For CCN(c1ccccc1)S(=O)(=O)c1ccc(Oc2ccc(-n3ccnc3)cc2)nc1 the results were CF NFkB inh 21.6, Mdm2-MdmX inh 58.9*, HIF-2a block 28.9, ABHD5 PLIN5 PPI 1.1, Peg3 prom inh 49.7, KKLEB tox -23.5, Mdm2-MdmX conf 57.6* and Full FLuc ctr 63.2*.
For COc1cccc(CN(C(=O)c2ccccc2Cl)C2CCS(=O)(=O)C2)c1 (configuration not stated) the results were CF NFkB inh 19.5, Mdm2-MdmX inh -5.7, HIF-2a block 10.3, ABHD5 PLIN5 PPI -1.8, Peg3 prom inh 5.6 and KKLEB tox 3.3.
Cc1ccc(S(=O)(=O)N2CCN(c3cccc(C)c3)CC2)cc1 was read as CF NFkB inh -10.6, Mdm2-MdmX inh -1.6, HIF-2a block 8.8, ABHD5 PLIN5 PPI -4.9, Peg3 prom inh 25.1 and KKLEB tox -2.9.
Screening CN(C)c1cccc(C(=O)N2CCCC(CCC(=O)NCc3ccccc3F)C2)c1 (configuration not stated) returned CF NFkB inh -17.7, Mdm2-MdmX inh 1.9, HIF-2a block -60.6, ABHD5 PLIN5 PPI 5.7, Peg3 prom inh -13.1 and KKLEB tox 5.8.
COCCN(Cc1nc2ccccc2c(=O)[nH]1)C(=O)COc1ccccc1-c1ccccc1 was read as CF NFkB inh 3.2, Mdm2-MdmX inh 53.2*, HIF-2a block 16.4, ABHD5 PLIN5 PPI 7.2, Peg3 prom inh 35.0, KKLEB tox -0.5, Mdm2-MdmX conf 43.2* and Full FLuc ctr 85.6*.
For O=C(NCCS(=O)(=O)N1CCC2(CC1)OCCO2)c1ccc(F)cc1 the results were CF NFkB inh 17.4, Mdm2-MdmX inh -7.7, HIF-2a block 7.7, ABHD5 PLIN5 PPI 7.0, Peg3 prom inh 7.4 and KKLEB tox -16.5.
For C=CC[C@@H](CC(=O)N(CCO)Cc1ccccc1)C(=O)N[C@H](COC(=O)[C@@H](CC=C)Cc1ccc(F)cc1)Cc1c[nH]c2ccccc12 the results were CF NFkB inh 19.0, Mdm2-MdmX inh 88.3*, HIF-2a block -15.4, ABHD5 PLIN5 PPI 16.4, Peg3 prom inh 55.0*, KKLEB tox -25.4 and Mdm2-MdmX conf 5.8.
For CSc1ncccc1C(=O)Nc1ccc2c(c1)OCCO2 the results were CF NFkB inh -10.9, Mdm2-MdmX inh 16.1, HIF-2a block -34.7, ABHD5 PLIN5 PPI -2.9, Peg3 prom inh -25.1 and KKLEB tox 8.5.
For COc1ccc(C2CC(c3cccc(C(F)(F)F)c3)=NN2c2ccc(S(N)(=O)=O)cc2)cc1 (configuration not stated) the results were CF NFkB inh 10.6, Mdm2-MdmX inh 87.1*, HIF-2a block -18.4, ABHD5 PLIN5 PPI -11.1, Peg3 prom inh -1.4, KKLEB tox 4.9 and Mdm2-MdmX conf 30.3.
NC(=O)c1nn(-c2ccccc2)nc1NC(=O)Cn1nnc(-c2ccccc2)n1 was read as CF NFkB inh 19.4, Mdm2-MdmX inh 60.9*, HIF-2a block 10.2, ABHD5 PLIN5 PPI -4.9, Peg3 prom inh 49.5, KKLEB tox -9.4 and Mdm2-MdmX conf -6.3.
CC(C)c1nnc(NC(=O)c2nc(S(=O)(=O)Cc3ccccc3F)ncc2Cl)s1 was read as Mdm2-MdmX inh 96.8*, Mdm2-MdmX conf 45.9* and Full FLuc ctr 5.2.
For COc1ccc(NC(=O)c2ccco2)cc1NC(=O)COc1ccccc1[N+](=O)[O-] the results were CF NFkB inh 17.9, Mdm2-MdmX inh 78.2*, HIF-2a block -1.6, ABHD5 PLIN5 PPI 4.9, Peg3 prom inh 23.7, KKLEB tox -2.1 and Mdm2-MdmX conf 24.6.
Screening Cc1cccc(N/N=C(\C(N)=O)C2=NC(C)(C)Cc3ccccc32)c1 returned CF NFkB inh 28.1, Mdm2-MdmX inh 58.5*, HIF-2a block 13.0, ABHD5 PLIN5 PPI -6.0, Peg3 prom inh 46.6, KKLEB tox -15.8 and Mdm2-MdmX conf 35.2.
Nc1c(C(=O)NCc2ccc(F)cc2)c2nc3ccccc3nc2n1CCCN1CCOCC1 was read as CF NFkB inh -16.4, Mdm2-MdmX inh 54.0*, HIF-2a block -19.2, ABHD5 PLIN5 PPI 12.5, Peg3 prom inh 23.8, KKLEB tox -5.5 and Mdm2-MdmX conf 20.2.
`CCC(c1nnnn1-c1c(C)cccc1C)N1CCN(c2ccccn2)CC1` (configuration not stated) gave HIF-2a block 13.0 and ABHD5 PLIN5 PPI 5.6.
`Cc1nc(C(F)(F)F)ccc1C(=O)N1CCC1(C)C(=O)NCc1cccs1` (configuration not stated) gave CF NFkB inh 28.2, HIF-2a block 20.4, ABHD5 PLIN5 PPI -6.9, Peg3 prom inh 9.6 and KKLEB tox -2.0.
Screening CCOC(=O)C(Cc1ccc(NC(C)=O)cc1)N1C(=O)c2ccccc2C1=O (configuration not stated) returned CF NFkB inh 1.2, Mdm2-MdmX inh 18.0, HIF-2a block -11.5, ABHD5 PLIN5 PPI 3.8, Peg3 prom inh -5.8 and KKLEB tox 12.6.

Compound activity from PubChem.
